The results in this text go back to PubChem BioAssay (NCI).

The structures appear in SMILES notation. Values joined by “and” are separate entries in the source; they are usually repeats but may differ in a detail not shown here. Equal values may be shown once. The panel holds about 83,000 compounds, 20% with a hit somewhere; the sample as a whole holds those more often.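 A percent growth of 40 corresponds to 60% growth inhibition; 0 means no net growth; -100 means all cells died. Active threshold: below 10.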 Values without a mark were called inactive. Active and inactive are the calls of the source.

The assay relates to HL-60(TB) leukemia. The assay can be described thus: NCI-60 one-dose screen, 48 h (100 = growth as untreated, 0 = no growth, -100 = all killed). As to conditions: 10 µM unless noted.
For the compound `C=Cc1cc[n+](CCCCCCCCCCCC)cc1`, the growth was 80%. For `COc1cc2c(cc1-c1c(C)noc1C)ncc1nc(C3CCOCC3)n([C@@H](C)COC(F)F)c12`, the growth was 24.7%.

Consider `CCNC(=O)c1[nH]cc(-c2ccccc2)c1-c1cc(OC)c2c(c1OC)OCO2`, for which the growth was 94.7%.

On to `COc1ccc2c(c1)[n+]([O-])c(C(=O)/C=C/C=C(\Cl)c1cc(OC)c(OC)c(OC)c1)c(C)[n+]2[O-]`, for which the growth is 107%. For the compound `COc1cccc(-c2nnc(COc3ccc(-c4nc5ccc(C)cc5[nH]4)cc3OC)o2)c1`, the growth is -56.2% (active). Take `CN(C)c1ccc(/C=C/C=N/NC(=O)c2cc(O)c(O)c(O)c2)cc1`: the growth is 84.2%. On to `CCc1c(C(=O)N[C@@H]2c3cc(Cl)ccc3CC[C@@H]2O)[nH]c(C)c1C(C)=O`, for which the growth was 103%. For `COc1ccc(Cn2cc(Cn3c(=O)c(-c4nc5ccccc5[nH]4)cc4ccccc43)nn2)c(OC)c1OC`, the growth was 7.75% (active). Turning to `COc1ccc(N=C2NN=C(c3ccc(F)cc3)CS2)cc1OC`, the growth is 84.5%. As for `CCOC(=O)C(C#N)Cc1ccccc1` (stereo not given), the growth was 104%.

In the case of `C#C[C@]1(O)CC[C@H]2[C@@H]3CC=C4c5nc(Nc6ccc(OC)cc6OC)sc5CC[C@]4(C)[C@H]3CC[C@@]21C`, the growth was 17.9%. Consider `COc1cc(-c2n/c(=C\c3c(O)[nH]c4ccccc34)cc3c2=Nc2ccccc2-3)cc(OC)c1OC`, for which the growth is -15.3% (active).

As for `N#Cc1ccc2c(c1)C(=O)c1c-2n(CCCN)c(=O)c2cc([N+](=O)[O-])ccc12`, the growth was -91.8% (active). Consider `O=C1Nc2ccc(C(=O)O)c(O)c2C1=O`, for which the growth was 99.8%. Take `NNc1ccc2ccccc2c1`: the growth is 98.4% and 108%. Turning to `COc1ccc(/C=N/NC(=O)CCN2c3ccccc3Sc3ccccc32)cc1`, the growth was 82%. With `CCCCOc1ccc(/C=N/NC(N)=S)cc1`, the growth was 60.5%.

With `C=C1C(=O)O[C@H]2[C@H]1CC/C(COC(=O)NCCc1ccc(OC)c(OC)c1)=C\CC[C@@]1(C)O[C@@H]21`, the growth was 30.7%.

Take `NC(=S)Cc1ccccc1`: the growth was 99.1%. The same measure for `O=C(O)c1ccc(CNS(=O)(=O)c2ccc3ccccc3c2)cc1`: 68.1%; for `O=C(CCCCCCSc1nc(-c2ccc(Cl)cc2)cc(-c2ccc(Cl)cc2)n1)NO`: 9.99% (active); for `CCC1S/C(=N\N=C(/C)c2ccco2)N(c2ccccc2)C1=O` (stereo not given): 106%.

Regarding `CO[C@H]1/C=C/O[C@@]2(C)Oc3c(C)c(O)c4c(O)c(c(/C=N/N5CCN(C)CC5)c(O)c4c3C2=O)NC(=O)/C(C)=C\C=C\C(C)[C@H](O)[C@@H](C)[C@@H](O)[C@@H](C)[C@@H](OC(C)=O)[C@@H]1C` (stereo not given in full), the growth was 104%. The figure for `NS(=O)(=O)c1ccc(CCN2C(=O)/C(=C\c3ccccc3)C=C2c2ccc(Cl)cc2)cc1` is 104%.

Take `Cc1ccc(S(=O)(=O)n2ccnc2)cc1`: the growth was 124%. The figure for `O=S(=O)(Nc1nccs1)c1ccc(Nc2nc(-c3ccncc3)cs2)cc1` is 98.6%. The same measure for `O=C(O)C(O)c1ccccc1` (stereo not given): 97.3%. The same measure for `Cc1cc(=O)[nH]c(N=Nc2c(O)[nH]c3ccccc23)n1`: 79.8%. On to `N=c1ccc2nc3c(cc(N)c4ccccc43)oc-2c1`, for which the growth was -48.4% (active). Regarding `CCN(CC)CCCC(C)Nc1c2ccc(Cl)cc2nc2ccc(O)cc12` (stereo not given), the growth is 45.7%. As to `CCOC(=O)Cn1c(O)c(N=Nc2ccc(S(N)(=O)=O)cc2)c2cc(Br)ccc21`, the growth is 96.2%. Consider `COc1cc(OC)c2sc(-c3ccc(-n4cncc4-c4ccc(OC)c(OC)c4)cc3)nc2c1`, for which the growth is 58.5%. The figure for `CC(C)(C)C1=CC(=O)C(C(C)(C)C)=CC1=O` is 92.5% and 106%. The same measure for `COc1ccc(-c2cn(-c3ccccc3)c(-c3ccccc3)n2)cc1OC`: 8.37% (active); for `Cc1sc2c(c1C)c(=O)nc1c(-c3nc4ccccc4s3)n[nH]n12`: 98.3%; for `O=C(Nc1ccc(OS(=O)(=O)Cc2ccccc2)cc1)C12CC3CC(CC(C3)C1)C2`: 60.5%. Regarding `COc1cc2cc(Oc3ccc(NC(=O)Nc4cccc(C(F)(F)F)c4)cc3)c(C)nc2cc1OCCN1CCOCC1`, the growth is 66.9%. In the case of `ClC1(Cl)C2CCCCCCC21` (stereo not given), the growth was 106%.

`CCc1ccccc1-n1c(-c2ccc(Cl)cc2)cc(-c2ccc(OC)cc2)c(C#N)c1=O`: the growth was 68.8%. For the compound `CC(=O)O[C@@H]1CCN2C(=O)N(C)c3ccccc3[C@@H]2C1`, the growth was 101%.
